{"source": "ChEMBL document CHEMBL3988442", "about": "“University of Dundee, Small-Polar-MMV Screening Library” (2021)", "data": [{"biological_target": "AMP-activated protein kinase, AMPK (Homo sapiens) (UniProt P54646+O43741+P54619+Q9UGJ0+Q9Y478+Q13131+Q9UGI9)", "test": "AMP-dependent Kinase enzyme assay. An in vitro enzyme assay that detects ADP turnover that is directly proportional to AMPK activity. This uses naive AMPK that is activated during the assay with MK-8722", "format": "functional", "design": "scale not given: direction of the effect not stated beside the values", "conditions": "30 µM", "units": {"Percent Effect": "%"}, "values": [{"compound": "Cc1nc(CC(=O)N2CCCC(N(C)Cc3ccccc3)C2)cs1", "note": "(stereo not given)", "Percent Effect": 6.8}, {"compound": "O=C(NCCOc1cccc(Cl)c1Cl)N1CCC2(CC1)OCCO2", "Percent Effect": 1.62}, {"compound": "Cc1cc(C(=O)NCC(=O)N2CCOCC2)nn1C(C)(C)C", "Percent Effect": 8.45}, {"compound": "O=C1CC2(CCN(Cc3ccc(Cl)s3)C2)C(=O)N1", "note": "(stereo not given)", "Percent Effect": 12.7}, {"compound": "CC(C)c1cc(N2CCC3(CCN(C)C3)C2)ncn1", "note": "(stereo not given)", "Percent Effect": -2.38}, {"compound": "Cc1ccc(NC(=O)CNC(C)Cc2ccsc2)cc1F", "note": "(stereo not given)", "Percent Effect": -6.2}, {"compound": "c1cnc(N2C[C@@H]3CC[C@H](C2)N(Cc2ccsc2)C3)nc1", "Percent Effect": 8.4}, {"compound": "NC1(c2nc(C(F)(F)F)cc(=O)[nH]2)CCCCC1", "Percent Effect": -5.09}, {"compound": "CSc1ccccc1C(=O)C1CCCN(Cc2cc(C(C)C)[nH]n2)C1", "note": "(stereo not given)", "Percent Effect": 6.61}, {"compound": "CC(C)NC(=O)[C@H]1CN(Cc2ccccc2)C[C@@H]1C(=O)c1ccccc1", "Percent Effect": 7.87}, {"compound": "CC(C)c1cc(N2CCC3(CC2)CN(C)CCN3C)ncn1", "Percent Effect": -4.27}, {"compound": "CCN1CCN(C(=O)COc2ccc(CN(C)S(C)(=O)=O)cc2)CC1", "Percent Effect": -0.955}, {"compound": "CCNC(=O)[C@@H]1CN(Cc2ccccc2)C[C@H]1C(=O)c1ccc(F)cc1", "Percent Effect": 15.1}, {"compound": "Cc1nn(C)c2nc(N3CCCCC3c3cccnc3)sc12", "note": "(stereo not given)", "Percent Effect": -3.14}, {"compound": "O=C(N[C@H]1CN2CCC1CC2)c1cc(Cn2cnc3ccccc32)[nH]n1", "Percent Effect": -6.79}, {"compound": "Cc1nc(C(=O)N[C@H]2COC[C@@H]2N2CCCCC2)cs1", "Percent Effect": 4.08}, {"compound": "O=C(N[C@H]1COC[C@@H]1N1CCCC1)c1csc(-c2cccs2)n1", "Percent Effect": 2.31}, {"compound": "CS(=O)(=O)N1C[C@H]2CC[C@@H]1CN(Cc1ccncc1)C2", "Percent Effect": 11.6}, {"compound": "O=C(O)[C@H]1CN(Cc2ccccc2)C[C@@H]1C(=O)c1ccccc1", "Percent Effect": 12.8}, {"compound": "CC(=O)Nc1cccc(-c2ccccc2CCN)c1", "Percent Effect": 4.86}]}]}
